Results from PubChem BioAssay.
The source made the active and inactive calls. Unless noted, the rule behind the calls is not given here.

Tests used:
[1] = compounds binding Alexa647 anti-His antibody – biochemical, small-molecule microarray, 635 nm fluorescence, artefact control for SMM control protein annotation, primary screen (AID 1128); conditions: higher = more signal;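 note: score merges feature fluorescence with signal-to-noise for each printed compound spot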
[2] = system: Human papillomavirus type 1a E7 protein (residues 1-88); experiment: HPV1a E7 small-molecule binders, primary screen, biochemical, small-molecule microarray, residues 1-88, 635 nm (AID 1129); conditions: small-molecule microarray binding, fluorescence 635 nm; higher = more signal
[3] = target: Focal adhesion kinase 1 (Homo sapiens) (UniProt Q05397); experiment: PTK2 protein binding on printed compound slides – biochemical, small-molecule microarray, 635/667 nm fluorescence, BSA, DTT, primary screen (AID 1130); conditions: 635 nm fluorescence, higher = more signal;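 note: composite of spot emission at 667 nm and signal to noise over triplicate slides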
[4] = system: Fibrinogen (Alexa647-labelled); experiment: Alexa647-fibrinogen binding to printed small molecules – biochemical, small-molecule microarray, 635/667 nm fluorescence, artefact control for SMM control-protein annotation, profiling panel (AID 1131); conditions: fibrinogen-A647 binding fluorescence, higher = more signal;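 note: z-score merges 667 nm fluorescence with per-spot signal-to-noise over triplicate slides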
[5] = target: Follistatin (Homo sapiens) (UniProt P19883); experiment: FST protein binding to printed compounds – biochemical, small-molecule microarray, 635/667 nm fluorescence, primary screen (AID 1132); conditions: 635 nm fluorescence, higher = more signal
[6] = target: Fibroblast growth factor 2 (Homo sapiens) (UniProt P09038); experiment: basic fibroblast growth factor binding to printed compounds – biochemical, small-molecule microarray, 635/667 nm fluorescence, primary screen (AID 1133); conditions: FGF2, fluorescence 635/667, higher = more signal
[7] = JC-1 mitochondrial potential readout, lung cancer cells – cell-based, A549, JC-1 fluorescence, basal, 24 h, 100 nL, profiling panel (AID 1138); conditions: higher = more signal;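 note: A549 lung adenocarcinoma cells under basal conditions with no added stimulus; test concentration not given here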
[8] = system: Lefty1; experiment: Lefty1 protein binding to printed compounds – biochemical, small-molecule microarray, 635/667 nm fluorescence, primary screen (AID 1139); conditions: fluorescence 635/667, higher = more signal
[9] = system: wheat germ agglutinin (Triticum aestivum), Alexa647-labelled; experiment: Alexa647-WGA lectin binding to printed small molecules – biochemical, small-molecule microarray, 635/667 nm fluorescence, artefact control for SMM control-protein annotation, profiling panel (AID 1140); conditions: WGA-A647 binding, 635 nm fluorescence, higher = more signal;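 note: score merges 667 nm feature emission with signal to noise over triplicate slides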
[10] = target: Luciferin 4-monooxygenase (Photinus pyralis) (UniProt P08659); experiment: inhibition of purified Photinus pyralis luciferase – biochemical, luminescence, purified enzyme, 2006 set, primary screen (AID 1141); conditions: purified firefly luciferase, SteadyGlo luminescence, 30 min; higher = more signal, called active from +8 up or from −8 down;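 note: cell-free assay with purified firefly luciferase at 100 ng per well in PBS; test concentration not given here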
[11] = system: Wnt5a (protein binding on small-molecule microarray); experiment: small molecules binding Wnt5a protein – biophysical, small-molecule microarray, 635/667 nm fluorescence, primary screen (AID 1142); conditions: 635 nm fluorescence, higher = more signal;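 note: fluorescence read at 667 nm with signal to noise per printed feature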
[12] = ATP-based viability of Huh7 replicon cells – cell-based, CellTiter-Glo luminescence, basal, 48 h, cytotoxicity control for HCV replication inhibitor project, primary screen (AID 1143); conditions: higher = more signal, called active from +8 up or from −8 down;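 note: Huh7 hepatoma cells carrying a hepatitis C replication reporter with no stimulus; test concentration not given here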
[13] = Pseudomonas biofilm growth suppression – PAO1 strain, BacTiter-Glo luminescence, LB-PBS, primary screen (AID 1144); conditions: P. aeruginosa PAO1 biofilm, 12 h, higher = more signal
[14] = basal CRE-LacZ reporter activity in PC12 – cell-based, unstimulated, primary screen (AID 1145); conditions: no forskolin, luminescence, 4.5 h, higher = more signal, called active from +8 up or from −8 down
[15] = forskolin-driven CRE-LacZ activity in PC12 – cell-based, CRE-LacZ reporter, forskolin-stimulated, primary screen (AID 1146); conditions: luminescence, 4.5 h, higher = more signal, called active from +8 up or from −8 down;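 note: PC12 cells with 6xCRE LacZ reporter stimulated by forskolin 10 µM; beta-galactosidase reporter signal reflecting CREB driven transcription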
[16] = target: Streptavidin (Streptomyces avidinii) (UniProt P22629); experiment: compounds binding control protein streptavidin – biophysical, small-molecule microarray, 635/667 nm fluorescence, artefact control for SMM compound annotation, primary screen (AID 1147); conditions: higher = more signal;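 note: signal reflects streptavidin binding to arrayed compounds as a control protein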
[17] = probe aInhba binding on compound microarray – biochemical, small-molecule microarray, 635/667 nm fluorescence, primary screen (AID 1148); conditions: higher = more signal;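 note: score merges 667nm spot fluorescence with signal-to-noise for antibody binding to printed compounds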
[18] = target: Torsin-1A (Homo sapiens) (UniProt O14656); experiment: TOR1A wild-type binding on microarray – cell lysate, small-molecule microarray, lysate, 635/667 nm, primary screen (AID 1149); conditions: COS7 hTOR1A-WT lysate, 635 nm fluorescence, higher = more signal
[19] = target: Torsin-1A (Homo sapiens) (UniProt O14656); experiment: torsin A mutant lysate binding on microarrays – cell lysate, small-molecule microarray, COS7 lysate, 635/667 nm fluorescence, primary screen (AID 1150); conditions: COS7 hTOR1A mutant lysate, 635 nm fluorescence, higher = more signal;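 note: score pools 667 nm emission and signal to noise measuring lysate protein binding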
[20] = system: Sonic hedgehog protein (Shh); experiment: Sonic hedgehog microarray binding compounds – biochemical, small-molecule microarray, 635/667 nm fluorescence, primary screen (AID 1151); conditions: 635 nm fluorescence, higher = more signal;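 note: Shh protein binding to compounds spotted on small-molecule microarray slides; score combines spot fluorescence intensity with signal-to-noise across triplicate slides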

Sequence of Streptavidin (Streptomyces avidinii) (P22629 whole entry, looked up): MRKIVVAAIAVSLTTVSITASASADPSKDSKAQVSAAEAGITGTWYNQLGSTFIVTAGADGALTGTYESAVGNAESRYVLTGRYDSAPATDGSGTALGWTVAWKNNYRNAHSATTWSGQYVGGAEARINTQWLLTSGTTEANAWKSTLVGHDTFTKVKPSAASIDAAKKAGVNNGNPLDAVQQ
Sequence of Follistatin (Homo sapiens) (P19883 whole entry, looked up): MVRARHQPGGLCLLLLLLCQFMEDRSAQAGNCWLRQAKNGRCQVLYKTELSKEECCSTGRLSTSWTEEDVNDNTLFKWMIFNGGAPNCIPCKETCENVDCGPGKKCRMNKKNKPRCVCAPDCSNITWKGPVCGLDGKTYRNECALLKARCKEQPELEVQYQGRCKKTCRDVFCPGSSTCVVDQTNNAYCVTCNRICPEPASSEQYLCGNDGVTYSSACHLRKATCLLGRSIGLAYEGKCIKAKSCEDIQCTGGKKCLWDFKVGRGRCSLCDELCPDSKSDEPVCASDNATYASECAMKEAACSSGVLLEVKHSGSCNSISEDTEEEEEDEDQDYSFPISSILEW
Sequence of Luciferin 4-monooxygenase (Photinus pyralis) (P08659 whole entry, looked up): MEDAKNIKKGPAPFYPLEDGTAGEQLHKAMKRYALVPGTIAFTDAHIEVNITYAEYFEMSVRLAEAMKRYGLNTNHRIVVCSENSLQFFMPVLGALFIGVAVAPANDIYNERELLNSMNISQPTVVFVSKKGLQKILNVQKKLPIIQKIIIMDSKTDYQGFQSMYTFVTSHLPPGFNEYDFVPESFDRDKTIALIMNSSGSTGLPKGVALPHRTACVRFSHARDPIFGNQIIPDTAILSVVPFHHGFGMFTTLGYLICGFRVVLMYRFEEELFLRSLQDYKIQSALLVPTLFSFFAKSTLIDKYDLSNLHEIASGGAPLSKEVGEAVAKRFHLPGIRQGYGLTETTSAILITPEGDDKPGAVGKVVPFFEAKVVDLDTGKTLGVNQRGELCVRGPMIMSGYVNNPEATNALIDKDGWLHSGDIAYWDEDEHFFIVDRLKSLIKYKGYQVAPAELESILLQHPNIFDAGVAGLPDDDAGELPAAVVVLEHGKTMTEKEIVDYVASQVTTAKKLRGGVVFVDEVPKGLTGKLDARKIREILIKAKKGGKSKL
Sequence of Fibroblast growth factor 2 (Homo sapiens) (P09038 whole entry, looked up): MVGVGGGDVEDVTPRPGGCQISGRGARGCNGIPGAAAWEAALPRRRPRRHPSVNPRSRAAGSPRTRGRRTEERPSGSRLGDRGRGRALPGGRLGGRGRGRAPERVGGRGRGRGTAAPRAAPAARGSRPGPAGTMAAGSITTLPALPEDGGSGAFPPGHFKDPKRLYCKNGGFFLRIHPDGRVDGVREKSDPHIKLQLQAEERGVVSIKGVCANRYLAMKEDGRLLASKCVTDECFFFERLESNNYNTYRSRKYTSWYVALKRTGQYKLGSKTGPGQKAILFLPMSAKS
Sequence of Focal adhesion kinase 1 (Homo sapiens) (Q05397 whole entry, looked up): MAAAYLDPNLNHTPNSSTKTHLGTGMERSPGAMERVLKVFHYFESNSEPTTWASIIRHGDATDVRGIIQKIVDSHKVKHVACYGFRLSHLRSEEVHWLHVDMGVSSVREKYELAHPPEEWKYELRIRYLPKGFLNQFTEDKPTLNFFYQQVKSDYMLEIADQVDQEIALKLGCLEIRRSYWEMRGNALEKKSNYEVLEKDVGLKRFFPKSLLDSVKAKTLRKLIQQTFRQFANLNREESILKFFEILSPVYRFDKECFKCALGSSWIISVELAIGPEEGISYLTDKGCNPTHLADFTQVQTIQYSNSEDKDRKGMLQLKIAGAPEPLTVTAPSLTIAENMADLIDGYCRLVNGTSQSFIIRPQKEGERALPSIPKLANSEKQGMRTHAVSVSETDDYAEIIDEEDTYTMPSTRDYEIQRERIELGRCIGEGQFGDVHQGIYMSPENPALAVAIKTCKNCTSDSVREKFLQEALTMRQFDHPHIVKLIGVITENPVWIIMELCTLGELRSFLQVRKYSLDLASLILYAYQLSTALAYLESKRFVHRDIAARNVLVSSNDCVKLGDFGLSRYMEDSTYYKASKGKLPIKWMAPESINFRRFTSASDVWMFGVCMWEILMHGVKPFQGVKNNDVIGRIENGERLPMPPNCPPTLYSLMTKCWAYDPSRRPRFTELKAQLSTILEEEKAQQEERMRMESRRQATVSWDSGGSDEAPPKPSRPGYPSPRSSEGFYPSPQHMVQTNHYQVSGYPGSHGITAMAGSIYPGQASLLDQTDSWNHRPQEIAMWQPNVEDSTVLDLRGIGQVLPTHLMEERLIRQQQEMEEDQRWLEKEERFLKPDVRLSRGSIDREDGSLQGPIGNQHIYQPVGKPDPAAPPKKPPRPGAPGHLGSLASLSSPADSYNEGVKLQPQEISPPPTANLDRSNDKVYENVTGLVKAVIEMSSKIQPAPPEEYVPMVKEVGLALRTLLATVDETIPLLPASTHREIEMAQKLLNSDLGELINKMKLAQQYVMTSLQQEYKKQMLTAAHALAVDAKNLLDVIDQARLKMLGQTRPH
Sequence of Torsin-1A (Homo sapiens) (O14656 whole entry, looked up): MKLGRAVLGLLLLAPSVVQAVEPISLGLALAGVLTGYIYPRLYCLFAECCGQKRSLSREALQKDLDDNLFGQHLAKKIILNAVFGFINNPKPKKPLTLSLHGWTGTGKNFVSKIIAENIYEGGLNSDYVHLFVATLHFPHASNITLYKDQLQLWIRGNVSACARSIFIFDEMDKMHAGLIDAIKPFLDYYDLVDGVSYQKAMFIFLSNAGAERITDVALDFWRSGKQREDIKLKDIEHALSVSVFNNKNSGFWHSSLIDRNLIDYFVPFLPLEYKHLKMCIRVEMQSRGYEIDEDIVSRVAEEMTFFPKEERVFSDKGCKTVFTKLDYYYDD

Structure (SMILES) | composite z-score [1] | composite z-score [2] | composite z-score [3] | composite z-score [4] | composite z-score [5] | composite z-score [6] | z-score [7] | composite z-score [8] | composite z-score [9] | z-score [10] | composite z-score [11] | z-score [12] | z-score [13] | z-score [14] | z-score [15] | composite z-score [16] | composite z-score [17] | composite z-score [18] | composite z-score [19] | composite z-score [20]
CCOC(=O)C[C@H]1[C@H](OC(=O)c2ccccc2-c2ccccc2)[C@@H](NC(=O)c2ccc(-c3ccccc3)cc2)c2cc(OCCCO)ccc2N1C(=O)c1ccccc1 | 0.426 | 0.78 | 0.177 | 0.58 | 0.77 | 0.466 | 1.39 | 0.935 | 0.17 | -0.0993 (inactive) | 0.0187 | -0.134 (inactive) | 0.945 (inactive) | 3.85 (inactive) | -1.14 (inactive) | 0.236 | 0.0569 | -0.29 | 0.272 | 0.684
CC(C)(C)OC(=O)CC[C@]1(C(=O)NCC(O)CO)N=C(c2ccc(OCCCO)cc2)O[C@H]1c1ccccc1CN=[N+]=[N-] (stereo not given in full) | 2.31 | 0.705 | -0.0371 | 1.03 | 0.662 | 0.703 | -0.101 | -0.637 | 0.959 | -0.718 (inactive) | 0.921 | 0.168 (inactive) | -1.35 (inactive) | 0.0594 (inactive) | -0.209 (inactive) | 1.63 | 0.496 | 0.399 | 2.06 | -0.535
C=CCCN(CC#C[C@H]1Oc2ccccc2S(=O)(=O)N2CCC[C@@H]12)S(=O)(=O)c1ccc(C)cc1 | 0.881 | 0.136 | 0.172 | -0.348 | 0.546 | 1.22 | 0.957 | 0.317 | -0.0231 | -0.291 (inactive) | 0.264 | -1.57 (inactive) | 0.592 (inactive) | 0.761 (inactive) | 3.31 (inactive) | -0.198 | -0.0471 | 0.554 | -0.109 | 0.624
CC(C)C(=C=CC[C@H](O)c1ccccc1OCCO)CCO | 0.526 | 0.0618 | 0.101 | 0.217 | 0.0251 | 0.465 | 0.205 | 0.653 | 0.417 | 0.27 (inactive) | -0.0207 | -0.334 (inactive) | 0.00427 (inactive) | 2.14 (inactive) | 1.49 (inactive) | -0.366 | -0.101 | -0.0451 | 0.408 | 0.569
C=C(C(=O)CC[C@H](OC(=O)c1cccnc1)c1ccccc1OCCO)C(C)C | 0.971 | 0.834 | 0.092 | 0.101 | 1.42 | 1.83 | 0.0404 | 1.44 | 0.0398 | -0.0549 (inactive) | 1.14 | -1.13 (inactive) | -0.467 (inactive) | 2.22 (inactive) | 0.716 (inactive) | -0.383 | -0.168 | 2.32 | 1.54 | 2.27
CN1C(=O)C2C=CC(C(O)C=Cc3ccc([N+](=O)[O-])cc3)N(N3CCCCC3)C2C1=O (stereo not given) | 1.25 | 1.2 | 0.518 | 0.966 | 1.4 | 0.544 | 0.39 | 0.393 | 1.28 | -1.79 (inactive) | 1.32 | 0.795 (inactive) | 0.287 (inactive) | -0.519 (inactive) | 0.855 (inactive) | 2.09 | 1.22 | 0.704 | 0.451 | 0.909
CO[C@H]1O[C@H](CO)[C@@H](OC(=O)Nc2ccc3c(c2)OCO3)[C@H](OC(=O)Nc2ccc3c(c2)OCO3)[C@H]1OC(=O)Nc1ccc2c(c1)OCO2 | 2.47 | 1.22 | 0.0847 | 0.86 | 1.23 | 0.506 | -0.641 | 0.683 | 1.02 | -5.43 (inactive) | 0.158 | -1.2 (inactive) | -0.416 (inactive) | 1.05 (inactive) | -0.808 (inactive) | 0.697 | 0.297 | 0.713 | 1.74 | 0.942
O=C1C2C=CC(C(O)c3cccc4ccccc34)N(n3cnnc3)C2C(=O)N1Cc1ccccc1 (stereo not given) | 0.968 | -0.0247 | 0.699 | 0.798 | 0.355 | 0.406 | -0.94 | 0.302 | 0.872 | 1.06 (inactive) | 1.24 | 0.251 (inactive) | 0.878 (inactive) | 0.425 (inactive) | 0.972 (inactive) | 0.225 | 1.28 | 0.104 | -0.0432 | 0.177
CCCNC(=O)[C@@]1(c2ccc([N+](=O)[O-])cc2)CC(=O)N(CC23CC4CC(CC(C4)C2)C3)[C@@H]1c1ccc(CO)cc1I | 1.02 | 1.08 | 1.19 | -0.0329 | 0.541 | 0.753 | 1.04 | -0.462 | 0.519 | -0.1 (inactive) | 0.572 | -5.46 (inactive) | 0.468 (inactive) | 0.234 (inactive) | 0.299 (inactive) | 0.131 | 0.834 | 0.253 | 0.55 | 0.825
COC(=O)[C@@]1(Cc2ccc(F)cc2)[C@H]2c3cc(C(=O)N(C)C)n(CCCNc4ccc(C(F)(F)F)cc4Cl)c3C[C@H]2CN1C(=O)c1ccccc1 | 2.17 | 1.24 | 0.903 | 1.01 | 0.543 | -0.123 | 0.284 | 0.0748 | 1.3 | 0.579 (inactive) | 0.72 | -3.53 (inactive) | -0.119 (inactive) | -0.379 (inactive) | 0.607 (inactive) | 1.8 | 0.572 | -0.335 | 0.547 | -0.576
